# Experimental data: PubChem BioAssay (EPA / NIEHS)
# Where “and” joins values, the source holds several entries; their conditions need not be identical. Equal values may be shown once. Results filed as inconclusive are left out. Some compounds were tested as several samples or in several runs, with calls that do not always agree. Calls of active or inactive are those of the source. The calls were made as follows: active = hit-call score of the fitted dose curve at least 0.9, where 1 is the maximum; inconclusive = response in the unintended direction; inactive = score below 0.9.
# Tests used:
# [1] = TOX21_p53_BLA_p2_viability: Viability Assessment in the Tox21 HCT-116 p53 Agonism Beta-lactamase Assay, Phase 2 (AID 2283591);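 also: compound exposure lasted 16 h at 37 °C; actives lower the ATP signal meaning cytotoxicity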
# Method in brief: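 HCT-116 p53-bla cells (4000/well) rested 5 h at 37C, then received compounds in DMSO (217-fold dilution) for 16 h at 37C, 5% CO2. After the CCF4 read, CellTiter-Glo was added; ATP luminescence was read after 30 min at room temperature.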
# [2] = target: Cellular tumor antigen p53 (Homo sapiens) (UniProt P04637); assay: TOX21_p53_BLA_p2_ratio: Tox21 HCT-116 p53 Agonism Beta-lactamase Assay, Ratio, Phase 2 (AID 2283592)
# Cellular tumor antigen p53 (Homo sapiens), sequence (P04637 whole entry, looked up): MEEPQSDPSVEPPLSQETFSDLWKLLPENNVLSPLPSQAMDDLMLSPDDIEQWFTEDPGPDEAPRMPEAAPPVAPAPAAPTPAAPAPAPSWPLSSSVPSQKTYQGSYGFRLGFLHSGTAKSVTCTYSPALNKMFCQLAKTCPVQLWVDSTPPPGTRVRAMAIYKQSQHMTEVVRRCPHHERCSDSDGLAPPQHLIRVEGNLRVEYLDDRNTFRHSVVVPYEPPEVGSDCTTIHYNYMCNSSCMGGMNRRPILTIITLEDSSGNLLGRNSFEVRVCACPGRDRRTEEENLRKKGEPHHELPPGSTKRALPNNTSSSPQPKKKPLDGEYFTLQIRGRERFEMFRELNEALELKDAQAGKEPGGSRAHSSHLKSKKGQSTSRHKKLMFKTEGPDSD
# Method in brief: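 In this cell-based reporter format, HCT116 cells were dosed with chemicals delivered from DMSO by 217-fold dilution and incubated 16 h at 37C. Emission at 460 and 530 nm after 2 h CCF4-AM loading provided the ratio, fitted upward versus DMSO.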
# [3] = TOX21_p53_BLA_p3_viability: Viability Assessment in the Tox21 HCT-116 p53 Agonism Beta-lactamase Assay, Phase 3 (AID 2283593)
# Method in brief: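 HCT-116 cells (4000/well) rested 5 h at 37C, then got DMSO compounds by pin tool (217-fold dilution) for 16 h at 37C, 5% CO2. After the bla read, CellTiter-Glo was added and luminescence read at 30 min, room temperature.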
# [4] = target: Cellular tumor antigen p53 (Homo sapiens) (UniProt P04637); assay: TOX21_p53_BLA_p3_ratio: Tox21 HCT-116 p53 Agonism Beta-lactamase Assay, Ratio, Phase 3 (AID 2283596)
# Method in brief: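 HCT116 p53-bla cells (4000/well) given compound in DMSO (217-fold dilution) after 5 h, incubated 16 h at 37C. CCF4-AM substrate 2 h at room temperature; 460/530 nm emission ratio, gain fitted against DMSO.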
# [5] = TOX21_p53_BLA_p4_viability: Viability Assessment in the Tox21 HCT-116 p53 Agonism Beta-lactamase Assay, Phase 4 (AID 2283597);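 also: hits lower the luminescence signal meaning cytotoxicity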
# Method in brief: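 We seeded HCT116 p53 reporter cells at 4000/well and waited 5 h. We then added compounds in DMSO at a 217-fold dilution and incubated for 16 h. Viability was read as CellTiter-Glo luminescence after 30 min at RT.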
# [6] = target: Cellular tumor antigen p53 (Homo sapiens) (UniProt P04637); assay: TOX21_p53_BLA_p5_ratio: Tox21 HCT-116 p53 Agonism Beta-lactamase Assay, Ratio, Phase 5 (AID 2283599)
# Method in brief: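 HCT-116 cells carrying a p53-inducible beta-lactamase reporter were seeded at 4000 cells/well and dosed after 5 h with compound in DMSO (217-fold dilution). After 16 h at 37C, CCF4-AM substrate was added for 2 h, and the 460/530 nm emission ratio was scored as gain-of-signal versus DMSO.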
# [7] = TOX21_p53_BLA_p5_viability: Viability Assessment in the Tox21 HCT-116 p53 Agonism Beta-lactamase Assay, Phase 5 (AID 2283600)
# Method in brief: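 Compounds, pinned from DMSO at 217-fold dilution, were left on the cells for 16 h. The viability endpoint was ATP content measured by CellTiter-Glo luminescence, where falling signal reflects cytotoxicity.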
# [8] = target: Cellular tumor antigen p53 (Homo sapiens) (UniProt P04637); assay: TOX21_p53_BLA_p4_ratio: Tox21 HCT-116 p53 Agonism Beta-lactamase Assay, Ratio, Phase 4 (AID 2283601)
# Method in brief: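 HCT116 cells carrying an inducible beta-lactamase reporter were plated at 4000 cells/well, rested 5 h, then exposed to compounds in DMSO (217-fold dilution) for 16 h at 37C. CCF4-AM substrate was loaded 2 h at room temperature; 460/530 nm emission ratio scored gain-of-signal versus DMSO.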
# PGR (gene 5241) [9] = target: PGR (gene 5241) (UniProt P06401); assay: TOX21_PR_BLA_Followup_Antagonist_ratio: Tox21 HEK293 Progesterone Receptor (PR) Antagonism Beta-lactamase Follow-Up Assay, Ratio (AID 2283934)
# PGR (gene 5241), sequence (P06401 whole entry, looked up): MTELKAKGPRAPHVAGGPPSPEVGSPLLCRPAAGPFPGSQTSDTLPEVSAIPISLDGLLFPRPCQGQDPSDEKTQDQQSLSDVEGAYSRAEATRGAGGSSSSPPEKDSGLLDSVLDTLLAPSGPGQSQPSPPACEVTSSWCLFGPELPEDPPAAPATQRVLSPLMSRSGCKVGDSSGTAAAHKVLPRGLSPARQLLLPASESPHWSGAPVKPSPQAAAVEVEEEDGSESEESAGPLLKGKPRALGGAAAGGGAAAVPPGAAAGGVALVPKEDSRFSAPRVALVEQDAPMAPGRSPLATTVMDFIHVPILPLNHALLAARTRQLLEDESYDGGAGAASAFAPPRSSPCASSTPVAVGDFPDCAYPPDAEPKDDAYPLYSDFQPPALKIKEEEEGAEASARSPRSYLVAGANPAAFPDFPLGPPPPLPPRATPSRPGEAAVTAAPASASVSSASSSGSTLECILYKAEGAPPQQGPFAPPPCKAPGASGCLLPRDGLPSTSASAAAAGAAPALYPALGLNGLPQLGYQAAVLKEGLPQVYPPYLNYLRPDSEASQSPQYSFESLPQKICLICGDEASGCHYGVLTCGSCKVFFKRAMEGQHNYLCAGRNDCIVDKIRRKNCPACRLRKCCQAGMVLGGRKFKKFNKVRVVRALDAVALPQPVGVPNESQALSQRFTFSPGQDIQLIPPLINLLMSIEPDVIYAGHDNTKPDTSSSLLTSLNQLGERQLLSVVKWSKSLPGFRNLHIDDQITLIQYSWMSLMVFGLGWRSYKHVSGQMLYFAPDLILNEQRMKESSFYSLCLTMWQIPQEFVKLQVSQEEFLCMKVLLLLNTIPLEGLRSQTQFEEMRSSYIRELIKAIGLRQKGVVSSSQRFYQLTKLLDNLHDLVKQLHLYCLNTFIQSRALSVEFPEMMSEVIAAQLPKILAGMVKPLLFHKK
# Method in brief: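 PR-UAS-bla HEK293T cells, 3,000/well in 2% charcoal-stripped FBS, given compound plus 1nM R5020 agonist for 16 hr at 37C. Beta-lactamase FRET substrate 2 hours, ratio cleaved/uncleaved fluorescence; viability by CellTiter-Glo in same wells.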
# [10] = TOX21_PR_BLA_Followup_Agonist_viability: Viability Assessment in the Tox21 HEK293 Progesterone Receptor (PR) Agonism Beta-lactamase Follow-Up Assay (AID 2283935);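 also: signal loss means lower viability so actives are cytotoxic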
# Method in brief: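 PR-UAS-bla HEK293T cells in 2% charcoal-stripped FBS medium, plated 6 hr before compound addition, exposed 16 hr at 37C. Viability read by CellTiter-Glo ATP luminescence after 30 min at room temperature, in the same wells as the beta-lactamase readout.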
# [11] = TOX21_PR_BLA_Followup_Antagonist_viability: Viability Assessment in the Tox21 HEK293 Progesterone Receptor (PR) Antagonism Beta-lactamase Follow-Up Assay (AID 2283936);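 also: hits lower the luminescence signal meaning cytotoxicity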
# Method in brief: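 PR-UAS-bla HEK293T cells (3,000/well, 2% charcoal-stripped FBS) given compound plus R5020 agonist, 16 h at 37C. CellTiter-Glo added after bla read, 30 min at room temperature; luminescence loss indicates cytotoxicity.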
# PGR (gene 5241) [12] = target: PGR (gene 5241) (UniProt P06401); assay: TOX21_PR_LUC_Followup_Antagonist: Tox21 HEK293 Progesterone Receptor (PR) Antagonism Luciferase Follow-Up Assay (AID 2283938);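 also: curve fitted upward as signal gain over DMSO baseline despite antagonist label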
# Method in brief: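 Luminescence from ONE-Glo reagent, measured after 30 min at room temperature, served as readout. Cells (HEK293 carrying PR-A-luc) had been treated 16 h at 37C with DMSO-dissolved compounds. Activity was fitted against DMSO controls.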
# [13] = TOX21_PR_LUC_Followup_Antagonist_viability: Viability Assessment in the Tox21 HEK293 Progesterone Receptor (PR) Antagonism Luciferase Follow-Up Assay (AID 2283940)
# Method in brief: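 HEK293-PR-A-luc cells kept in charcoal-stripped FBS medium were plated 5 h before compound addition, then exposed 16 h at 37C; viability read as cellular ATP by luciferase luminescence, loss of signal indicating cytotoxicity.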
compound,measurement,setting,value
CCCCCCCCCCCCCCn1cc[n+](C)c1,AC50,[1],82.2 µM (active) and 60.1 µM (active)
same,outcome,[1],inactive
same,AC50,[2],6.74 µM (active) and 2.12 µM (active)
same,outcome,[2],inactive
same,AC50,[3],10.3 µM (active) and 77.3 µM (active)
same,outcome,[3],inactive
same,AC50,[4],14 µM (active) and 6.93 µM (active)
same,outcome,[4],inactive
same,AC50,[5],598 nM (active) and 40 µM (active)
same,outcome,[5],inactive
same,AC50,[6],49.6 µM (active) and 39.7 µM (active)
same,AC50,[7],86.2 µM (active) and 46.2 µM (active)
same,outcome,[7],inactive
same,AC50,[8],63.9 µM (active) and 63.4 µM (active)
same,outcome,[8],inactive
Oc1ccc(C(=C(Cl)Cl)c2ccc(O)cc2)cc1,outcome,[1],inactive
same,AC50,[2],41.2 µM (active)
same,outcome,[3],inactive
same,outcome,[4],inactive
same,AC50,[5],77.7 µM (active)
same,outcome,[6],inactive
same,outcome,[7],inactive
same,AC50,[8],72.4 µM (active)
C[C@]12C/C(=C/O)C(=O)C[C@@H]1CC[C@@H]1[C@@H]2CC[C@@]2(C)[C@H]1CC[C@]2(C)O,outcome,[1],inactive
same,AC50,[2],42.5 µM (active)
same,outcome,[2],inactive
same,AC50,[3],66.6 µM (active)
same,outcome,[3],inactive
same,outcome,[4],inactive
same,AC50,[5],52.8 µM (active) and 34.6 µM (active)
same,outcome,[6],inactive
same,AC50,[7],71.4 µM (active)
same,outcome,[7],inactive
same,AC50,[8],42.4 µM (active)
same,outcome,[8],inactive
same,outcome,PGR (gene 5241) [9],inactive
same,outcome,[10],inactive
same,outcome,[11],inactive
same,outcome,PGR (gene 5241) [12],inactive
same,outcome,[13],inactive
N=C(N)[Se],outcome,[1],inactive
same,outcome,[2],inactive
same,outcome,[3],inactive
same,outcome,[4],inactive
same,outcome,[5],inactive
same,outcome,[6],inactive
same,outcome,[7],inactive
same,outcome,[8],inactive
S=C=S,outcome,[1],inactive
same,outcome,[2],inactive
same,outcome,[3],inactive
same,outcome,[4],inactive
same,outcome,[5],inactive
same,outcome,[6],inactive
same,outcome,[7],inactive
same,outcome,[8],inactive
CN[C@@H]1C[C@@H](c2ccc(Cl)c(Cl)c2)c2ccccc21,outcome,[1],inactive
same,outcome,[2],inactive
same,outcome,[3],inactive
same,outcome,[4],inactive
same,AC50,[5],33.9 µM (active)
same,outcome,[6],inactive
same,outcome,[7],inactive
same,outcome,[8],inactive
Clc1ccc(CSC(Cn2ccnc2)c2ccc(Cl)cc2Cl)cc1 (stereo unspecified),outcome,[1],inactive
same,AC50,[2],17.7 µM (active)
same,outcome,[3],inactive
same,outcome,[4],inactive
same,outcome,[5],inactive
same,outcome,[6],inactive
same,outcome,[7],inactive
same,AC50,[8],15.4 µM (active)
c1ccc2c(c1)[nH]c1cnccc12,outcome,[1],inactive
same,outcome,[2],inactive
same,outcome,[3],inactive
same,AC50,[4],46.1 µM (active)
same,outcome,[5],inactive
same,outcome,[6],inactive
same,outcome,[7],inactive
same,outcome,[8],inactive
CCCCCl,outcome,[1],inactive
same,outcome,[2],inactive
same,outcome,[3],inactive
same,outcome,[4],inactive
same,outcome,[5],inactive
same,outcome,[6],inactive
same,outcome,[7],inactive
same,outcome,[8],inactive
CN1C[C@@H](NS(=O)(=O)N(C)C)C[C@@H]2c3cccc4c3c(cn4C)C[C@H]21,outcome,[1],inactive
same,outcome,[2],inactive
same,outcome,[3],inactive
same,outcome,[4],inactive
same,outcome,[5],inactive
same,outcome,[6],inactive
same,outcome,[7],inactive
same,outcome,[8],inactive
Oc1cccc[c]1[Hg][Cl],AC50,[1],4.03 µM (active)
same,AC50,[2],8.58 µM (active)
same,AC50,[3],9.5 µM (active)
same,AC50,[4],18.6 µM (active)
same,AC50,[5],4.24 µM (active)
same,AC50,[6],6.39 µM (active)
same,AC50,[7],3.94 µM (active)
same,AC50,[8],8.72 µM (active)
Oc1c(Br)c(Br)c(Br)c(Br)c1Br,outcome,[1],inactive
same,AC50,[2],1.56 µM (active)
same,outcome,[3],inactive
same,AC50,[4],0.886 µM (active)
same,outcome,[5],inactive
same,outcome,[6],inactive
same,outcome,[7],inactive
same,outcome,[8],inactive
Clc1ccc(CO/N=C(\Cn2ccnc2)c2ccc(Cl)cc2Cl)c(Cl)c1,AC50,[1],23 µM (active)
same,AC50,[2],38.7 µM (active)
same,outcome,[3],inactive
same,AC50,[4],42.8 µM (active)
same,AC50,[5],33.4 µM (active)
same,AC50,[6],36.3 µM (active)
same,outcome,[7],inactive
same,AC50,[8],33 µM (active)
S=C=Nc1cccc2ccccc12,outcome,[1],inactive
same,AC50,[2],38.5 µM (active)
same,outcome,[3],inactive
same,outcome,[4],inactive
same,outcome,[5],inactive
same,outcome,[6],inactive
same,outcome,[7],inactive
same,AC50,[8],32.4 µM (active)
O=C(O)C(Cl)Br (stereo unspecified),outcome,[1],inactive
same,outcome,[2],inactive
same,outcome,[3],inactive
same,outcome,[4],inactive
same,outcome,[5],inactive
same,outcome,[6],inactive
same,outcome,[7],inactive
same,outcome,[8],inactive
CNC(=O)Oc1ccccc1C(=O)Nc1ccccc1,outcome,[1],inactive
same,outcome,[2],inactive
same,outcome,[3],inactive
same,outcome,[4],inactive
same,outcome,[5],inactive
same,outcome,[6],inactive
same,outcome,[7],inactive
same,outcome,[8],inactive
CCCCCc1cc(O)c2c(c1)OC(C)(C)[C@@H]1CCC(C)=C[C@@H]21,AC50,[1],24.4 µM (active)
same,AC50,[2],41.7 µM (active)
same,AC50,[3],23.4 µM (active)
same,AC50,[4],40.4 µM (active)
same,AC50,[5],21.4 µM (active)
same,AC50,[6],43.1 µM (active)
same,AC50,[7],32.8 µM (active)
same,AC50,[8],40 µM (active)
Oc1cc(Cl)c(Cl)c(Cl)c1Cl,outcome,[1],inactive
same,AC50,[2],5.97 µM (active)
same,AC50,[3],22.3 µM (active)
same,AC50,[4],6.58 µM (active)
same,outcome,[5],inactive
same,AC50,[6],7.24 µM (active)
same,outcome,[7],inactive
same,AC50,[8],7.69 µM (active)
CC(O)CN1CCN(CC(=O)[O-])CCN(CC(=O)[O-])CCN(CC(=O)[O-])CC1.[Gd+3] (stereo unspecified),outcome,[1],inactive
same,outcome,[2],inactive
same,outcome,[3],inactive
same,outcome,[4],inactive
same,outcome,[5],inactive
same,outcome,[6],inactive
same,outcome,[7],inactive
same,outcome,[8],inactive
C#C[C@]1(OC(=O)CCCCCC)CC[C@H]2[C@@H]3CCC4=CC(=O)CC[C@@H]4[C@H]3CC[C@@]21C,AC50,[1],8.02 µM (active)
same,outcome,[2],inactive
same,AC50,[3],23 µM (active)
same,outcome,[4],inactive
same,outcome,[5],inactive
same,outcome,[6],inactive
same,outcome,[7],inactive
same,outcome,[8],inactive
